Sampled rows, rich in hits. Any-hit rate of the full collection: about 19%.
HT1080-NT tox – qHTS for induction of synthetic lethality in tumor cells producing 2HG: qHTS for the HT-1080-NT fibrosarcoma cell line; actives 1.6% (n = 360,000); HT-1080-NT fibrosarcoma viability, CellTiter-Glo ATP luminescence, 48 h; Potency, µM (doses to about 46.1 µM), without a hit: at the highest dose activity, negative = less viability, hits mostly cytotoxic;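 further: NT is the 2HG producing partner of a matched IDH1 knockdown line; potency means the concentration at half of the fitted maximal effect; 0% = DMSO-treated cells and -100% = media-only wells without cells; nearly all actives have a fitted effect of over 55% in size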
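Luminescent CellTiter-Glo readout after 48 hours of compound exposure at 37 degrees C defined viability of HT-1080-NT cells. Activity was normalized to DMSO wells and cell-free media wells; concentration-response curves were fitted and assigned curve classes.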
HT1080 IDH1KD tx – qHTS for induction of synthetic lethality in tumor cells producing 2HG: qHTS for the HT-1080-IDH1KD cell line | HT-1080 IDH1 knockdown viability, ATP luminescence, 48 h | Potency, µM (doses to about 46.1 µM), for inactives: at the highest dose activity, negative = toxicity, most hits filed as cytotoxic | actives 2% (n = 360,000) | AID 686971, 2013;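 further: potency means the concentration at half of the fitted maximal effect; 0% = DMSO wells and -100% = cell-free medium wells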
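Luminescent ATP read-out (CellTiter-Glo, 10 min at room temperature) after 48 h compound exposure at 37 °C gave viability of IDH1-knockdown HT-1080 cells. Activity was normalised to DMSO and cell-free wells, then fitted as concentration-response curves.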
DT40 TDP1 no CPT – qHTS for Inhibitors of human tyrosyl-DNA phosphodiesterase 1 (TDP1): qHTS in cells in absence of CPT. DT40 Tdp1-/- hTDP1 cells, no CPT, ATP luminescence, 48 h. Potency, µM (titrated, usually from 46.2 µM), inactives show top-dose activity change, negative = growth inhibition, usual class: inhibitors. actives 15% (n = 420,000). AID 686978, 2013; further: potency means the concentration at half of the fitted maximal effect; nearly all actives have a fitted effect of over 55% in size
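Chicken DT40 Tdp1-/- cells stably complemented with human TDP1 were seeded at 400 cells/well with DMSO in place of 20 nM camptothecin. After compound pinning, cells grew at least 48 hr at 37 °C; viability read by CellTiter-Glo luminescence.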
IL-1B inflam inh – qHTS for Inhibitors of Inflammasome Signaling: IL-1-beta AlphaLISA Primary Screen; activity change, % at 57.5 µM; THP-1 LPS/ATP IL-1B secretion, AlphaLISA, 16 h; stronger effect = lower value; actives 4.7% (n = 360,000); AID 743279, 2014; in the data active means activity change below about -50%; inconclusive means mostly about -30% to -49%
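THP-1 cells pretreated 1 hr with compounds (up to 57.5 uM final), then stimulated with LPS (250 ng/mL final) plus ATP (1.25 mM final); secreted IL-1B measured by AlphaLISA after 16 hr, decreased signal indicating inhibition.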
TDP1 cell CPT – qHTS for Inhibitors of human tyrosyl-DNA phosphodiesterase 1 (TDP1): qHTS in cells in presence of CPT | chicken DT40 Tdp1-/-;hTDP1 cells + 20 nM CPT, ATP luminescence, 48 h | Potency, µM (highest dose often 46.2 µM), for inactives: top-dose activity change, negative = growth inhibition, actives largely listed as inhibitors | actives 12% (n = 420,000); further: potency means the concentration at half of the fitted maximal effect; nearly all actives have a fitted effect of over 55% in size
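Chicken DT40 Tdp1-/- cells stably complemented with human TDP1 were seeded at 400 cells/well in medium containing 20 nM camptothecin, exposed to pin-transferred compounds, and grown at 37 °C for at least 48 hr. Viability was read as ATP luminescence.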
Starred values were filed as active, the others as inactive; u = inconclusive; x = no result given; ! = not active in a repeat; [ ] = dose if it differs, or a comment. Unless noted, the call rests on the fitted dose curve; in most records, active means well fitted curve in the direction sought with a large enough effect; inconclusive means small, poorly fitted or top-dose-only effect, or another doubt; inactive means no such curve, though single readings can be large; an effect the other way counts as inactive or inconclusive. Unless noted, on the % scale 0 is the no-effect control and ±100 the full control effect.

SMILES	HT1080-NT tox	HT1080 IDH1KD tx	DT40 TDP1 no CPT	IL-1B inflam inh	TDP1 cell CPT
O=C(C1=C(O)C(=O)N(Cc2ccco2)C1c1cccc(Cl)c1)c1ccco1 (centres undefined)	-8%	-1%	3%	17	-15%
c1ccc(Cc2nn3c(Cn4nnc5ccccc54)nnc3s2)cc1	-21%	-16%	-25%	-5	u
Cc1ccc(-c2nc(CS(=O)CC(=O)N3CCN(c4ccc(F)cc4)CC3)c(C)o2)cc1 (centres undefined)	-15%	0%	15µM*	-27	u
O=C(NCc1ccc2c(c1)OCO2)c1cccc([N+](=O)[O-])c1	3%	0%	-8%	-2	-4%
O=C(CCCc1ccccc1)NCCS(=O)(=O)N1CCN(c2ccccc2F)CC1	-12%	-13%	18µM*	0	u
O=S(=O)(NCc1ccccc1)c1ccc(S(=O)(=O)N(Cc2cccs2)CC2CCCO2)cc1 (centres undefined)	6%	-1%	-1%	-2	-16%
Cc1ccc(-n2ncc3c(NCCCc4ccccc4)ncnc32)cc1	x	x	-28%	x	-29%
CCOc1ccc(C(=O)Nc2cc(-c3nc4ccccc4[nH]3)ccc2Cl)cc1[N+](=O)[O-]	u	18µM*	23µM*	-20	u
Cc1cc[n+](CC(=O)c2cccc([N+](=O)[O-])c2)c2ccccc12	-4%	-19%	-25%	-2	8%
Cc1ccc(S(=O)(=O)N(CC(=O)NCCSc2ccc(Cl)cc2)c2cccc(Cl)c2)cc1	x	x	21µM*	x	u
COc1ccc2[nH]c(=O)c(CN(Cc3ccc(C)cc3)Cc3nnnn3CC3CCCO3)cc2c1 (centres undefined)	-5%	-13%	u	-11	u
O=C(C[n+]1ccccc1Cl)c1ccccc1	x	x	-26%	x	-8%
CCC1CCc2sc(C(=O)NCc3ccccn3)cc2C1 (centres undefined)	-25%	u	10µM*	-11	15µM*
O=C(Cn1c(SCc2cccc(F)c2)nc2cccnc21)Nc1ccc(F)c(Cl)c1	x	x	15µM*	x	26µM*
O=C(O)CCC(=O)NNc1nc2ccccc2nc1-c1ccccc1	7%	10%	1%	5	8%
Cc1ccc(Nc2nc(N)nc(CSc3nc(C)cc(C)n3)n2)cc1	-19%	-6%	-23%	-23	-14%
O=C(Nc1ccc(Br)cn1)C1CCCN1S(=O)(=O)c1ccccc1 (centres undefined)	-3%	-11%	u	5	u
CC(=O)c1c(O)c(C)c(O)c2c1OC1=CC(=O)C(C(C)=O)C(=O)[C@@]12C (some centres undefined)	-2%	-6%	u	3	18µM*!
CCOC(=O)c1c(N2C(=O)C3CC(C)=C(C)CC3C2=O)sc(C)c1C (centres undefined)	-2%	2%	-8%	4	-3%
COc1cc(/C=C(/C#N)C(=O)Nc2ccc(C)cc2)ccc1Oc1nc(Cl)ncc1F	u	u	16µM*	0	23µM*
COc1cc2c(C#N)c(N3CCOCC3)nc(N)c2c(N)n1	u	u	23µM*	-54*	13µM*
CCc1cccc(NC(=O)CCc2c(C)nn(-c3ccc(N4CCOCC4)nn3)c2C)c1	-3%	-2%	u	-7	u
O=C(COc1ccccc1Cl)Nc1ccc(N2CCN(C(=O)c3ccccc3)CC2)cc1	-26%	u	15µM*	-22	18µM*
CN(C)CCNC(=O)c1onc(CSc2ccc(F)c(F)c2)c1C(=O)NCCN(C)C	-22%	-20%	16µM*	u	-26%
O=C(c1ccc(CS(=O)c2ccccc2Cl)o1)N1CCN(c2ccccc2F)CC1 (centres undefined)	x	x	1.3µM*	x	1.3µM*
SMILES	HT1080-NT tox	HT1080 IDH1KD tx	DT40 TDP1 no CPT	IL-1B inflam inh	TDP1 cell CPT
CCCCOC(=O)c1ccc(NC(=O)CN2C(=O)NC3(CCCCCC3)C2=O)cc1	5%[9.24 µM]	u	8.2µM*	u	10µM*
CN(C)CCN(Cc1ccccc1)S(=O)(=O)c1ccc(-c2cc(C(F)(F)F)on2)s1	x	x	12µM*	x	15µM*
CCCCCc1c(CC)ncn1CCc1ccccc1OC	26µM*	u	2.9µM*	u	4.6µM*
N#C/C(=C\c1ccccn1)c1ccccn1	-15%	-18%	15µM*	-94*	23µM*
O=C(Nc1c(C(=O)Nc2cccc(C(F)(F)F)c2)oc2ccccc12)c1cc(=O)c2ccccc2o1	x	x	u	x	4.1µM*
COC(=O)c1sccc1NC(=S)N1CC(C)CC(C)C1 (centres undefined)	4%	-9%	-21%	5	1%
CCCCCc1cc(=O)oc2c(C(CCN(CC)CC)c3cc(OC)c(OC)c(OC)c3)c(OC)cc(OC)c12 (centres undefined)	u	18µM*	18µM*	u	u
COc1ccc(-c2nnnn2C)cc1S(=O)(=O)Nc1ccc(C)cc1C	0%	2%	-10%	-4	-2%
COc1ccc([C@H]2/C=C\CN(S(=O)(=O)/C=C/c3ccccc3)[C@@H](C)C(=O)N2Cc2ccc(F)cc2)cc1	0%	24%	21µM*	12	u
CCOC(=O)[C@H]1[C@H]2COc3ccc(Cl)cc3[C@@H]2N2C(=O)c3ccccc3NC(=O)[C@@]12C	4%	4%	u	-15	u
CCOC(=O)c1cc2c(=O)n3ccccc3nc2n(CCOC)c1=NC(=O)c1c(-c2ccccc2Cl)noc1C	x	x	1%	x	-3%
CCOC(=O)C1=CCN(S(=O)(=O)c2ccccc2F)C1c1cccc(C)c1 (centres undefined)	-2%	-16%	u	25	u
Cc1cccc(NC(=O)c2c([N+](=O)[O-])c(C(C)(C)C)nn2C)c1	11%	1%	-26%	19	-1%
CC1CC(C)(C)N(C(=O)CSc2ccc(-c3ccc(F)cc3)nn2)c2ccccc21 (centres undefined)	u	u	22µM*	-90*	u
Cc1ccc(Cn2ncc3c(NN)ncnc32)cc1	-23%	-20%	u	0	u
S=C(Nc1ccccc1)Nc1nccs1	0%	-5%	3.7µM*	-10	5.2µM*
Cc1noc(C)c1CSc1nc2sc(C)c(C)c2c(=O)n1-c1ccccc1	-8%	-15%	u	1	u
C=CCn1c(SCc2c(C)noc2C)nc2sc(C)c(C)c2c1=O	16µM*	11µM*	18µM*	-22	21µM*
CSc1ccc(Cn2c(C)c(C(=O)NCc3cccc(Cl)c3)sc2=O)cc1	-17%	u	u	u	u

Source: PubChem
